Many of the other results were omitted from the sample, so hits are more common in it than they were.
ID4 SMM – binders of human ID4 protein, primary screen, biochemical, small molecule microarray, single point; 1.2% of 31,000 active; Flag-ID4 binding, fluorescence F/B; AID 624137, 2012; calls only; DNA-binding protein inhibitor ID-4 (Homo sapiens), P47928; call rule not given here;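 note: a binder raises fluorescence above local background on the spot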
Target sequence (P47928 whole entry, looked up): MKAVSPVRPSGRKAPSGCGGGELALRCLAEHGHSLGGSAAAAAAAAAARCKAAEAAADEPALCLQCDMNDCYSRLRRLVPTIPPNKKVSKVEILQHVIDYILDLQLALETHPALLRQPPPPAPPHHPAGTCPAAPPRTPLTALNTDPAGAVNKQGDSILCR
The depositor's hits bear a star.

What do the screens show for `CC(=O)Nc1ccc(C(=O)CSc2nnc(-c3cccc(Br)c3)o2)cc1`?
ID4 SMM: inactive

What do the screens show for `Cc1ccc2nc(-c3cccnc3)cc(C(=O)NCc3cnn(C)c3)c2c1`?
ID4 SMM: inactive

Results for Cc1ccc(-n2c3c(cc(C(=O)NCCCN4CCOCC4)c2=O)C(=O)CCC3)cc1 ?
ID4 SMM: inactive

Results for C[C@@H]1CN([C@H](C)CO)C(=O)Cc2cc(NC(=O)Cc3ccccc3)ccc2O[C@H]1CN(C)C(=O)Nc1ccccc1 ?
ID4 SMM: inactive

What do the screens show for `C[C@H](CO)N1C[C@H](C)[C@@H](CN(C)C(=O)Nc2ccccc2F)OCc2cnnn2CCCC1=O`?
ID4 SMM: active

What do the screens show for `COc1ccc(C)cc1S(=O)(=O)N(C)CC(=O)Nc1cccc(C(F)(F)F)c1`?
ID4 SMM: inactive

Results for COC(=O)c1c(NC(=O)C2CC=CCC2C(=O)O)sc2c1CCC(c1ccccc1)C2 (stereo unspecified) ?
ID4 SMM: inactive

Results for O=C(CCN1C(=O)c2ccccc2S1(=O)=O)NCc1ccco1 ?
ID4 SMM: active

What do the screens show for `Cc1cc(C)c(OCC(=O)Nc2c[nH]c(=O)[nH]c2=O)cc1C`?
ID4 SMM: inactive

What do the screens show for `O=C(Nc1ccc(S(=O)(=O)Nc2nccs2)cc1)C1CC(=O)N(c2ccccc2)C1` (stereo unspecified)?
ID4 SMM: inactive

Results for Cc1nc(C)c(C(=O)C2C(=O)C(=O)N(CCCN3CCOCC3)C2c2ccccc2)s1 (stereo unspecified) ?
ID4 SMM: inactive

Results for CNC[C@@H]1Oc2ccc(NS(=O)(=O)c3cccs3)cc2CC(=O)N([C@@H](C)CO)C[C@H]1C ?
ID4 SMM: inactive

Results for Cc1noc(C)c1S(=O)(=O)N(C)C[C@H]1OCCCC[C@@H](C)Oc2ccc(NC(=O)CCCN(C)C)cc2C(=O)N([C@@H](C)CO)C[C@H]1C ?
ID4 SMM: inactive

How did C[C@@H]1CCCCO[C@@H](CN(C)S(=O)(=O)c2cccs2)[C@H](C)CN([C@@H](C)CO)C(=O)c2cc(NS(C)(=O)=O)ccc2O1 do in these assays?
ID4 SMM: inactive

Results for Cn1c(NCCCN)nc2c1c(=O)n(Cc1ccccc1Cl)c(=O)n2C ?
ID4 SMM: active

How did COc1ccc(C(=O)NCc2occc2C(=O)O)cc1 do in these assays?
ID4 SMM: inactive

Results for C[C@@H]1CN([C@@H](C)CO)C(=O)CCCn2nncc2CO[C@H]1CN(C)CC1CCCCC1 ?
ID4 SMM: active

Results for Cc1noc(C)c1NC(=O)N(C)C[C@H]1OCCCC[C@H](C)Oc2ccc(NS(C)(=O)=O)cc2C(=O)N([C@@H](C)CO)C[C@@H]1C ?
ID4 SMM: inactive

Results for COc1ccc(CCNC(=O)C(=O)c2c(-c3ccccc3)[nH]c3ccccc23)cc1OC ?
ID4 SMM: inactive

What do the screens show for `COc1ccc(CCNC(=O)C2OCCc3ccccc32)cc1OC` (stereo unspecified)?
ID4 SMM: active

What do the screens show for `COC(=O)c1cc(-c2ccccc2)sc1NC(=S)Nc1cn(C)nc1C`?
ID4 SMM: active

How did O=C(COc1ccc(Cl)cc1)Nc1cccnc1 do in these assays?
ID4 SMM: inactive

How did Cc1cc(N(CC(N)=O)S(C)(=O)=O)ccc1Br do in these assays?
ID4 SMM: inactive

How did Cc1ccc(S(=O)(=O)NCC(=O)Nc2ccc(I)cc2)cc1 do in these assays?
ID4 SMM: inactive

Results for CC(=O)Nc1ccc(C(=O)Nc2ccc(OCC(=O)O)cc2)cc1 ?
ID4 SMM: inactive

How did O=C(COc1cc(Cl)c(Cl)cc1Cl)Nc1ccccc1C(=O)N1CCCCC1 do in these assays?
ID4 SMM: inactive

How did CCCCC/C=C/C(=O)CCc1ccc(O)c(OC)c1 do in these assays?
ID4 SMM: inactive

Results for C[C@H]1CN([C@@H](C)CO)C(=O)c2cc(NC(=O)Nc3ccc4c(c3)OCO4)ccc2O[C@H]1CN(C)C ?
ID4 SMM: inactive

What do the screens show for `Cc1nc2nc(NCc3cccc([N+](=O)[O-])c3)[nH]n2c(=O)c1Cc1ccccc1`?
ID4 SMM: inactive

Results for C[C@H]1CN([C@@H](C)CO)S(=O)(=O)c2ccc(-c3ccccc3F)cc2O[C@H]1CN(C)Cc1cncnc1 ?
ID4 SMM: inactive

What do the screens show for `CCOC(=O)c1c(NC(=O)C(C)n2nc([N+](=O)[O-])c(Br)c2C)sc(C)c1C` (stereo unspecified)?
ID4 SMM: inactive

How did NC(=O)c1c(NC(=O)C2CC(=O)N(c3ccccc3)C2)sc2c1CCCC2 (stereo unspecified) do in these assays?
ID4 SMM: active

What do the screens show for `CNC[C@@H]1Oc2ccc(NS(=O)(=O)c3ccccc3)cc2C(=O)N([C@H](C)CO)C[C@@H]1C`?
ID4 SMM: inactive

Screening results (PubChem BioAssay)
